# L3MBTL1 block: blocks human L3MBTL1. AlphaScreen L3MBTL1–H3K9me1 peptide binding. Potency, µM (doses to about 57.1 µM), inactives show top-dose activity, negative = inhibition, usual class: inhibitors. 230,000 tested, 0.66% active. AID 485360; further: on the % scale 0 is the no-effect control and ±100 the full control effect; nearly all actives have a fitted effect of over 60% in size
# Target sequence (Q9Y468 whole entry, looked up): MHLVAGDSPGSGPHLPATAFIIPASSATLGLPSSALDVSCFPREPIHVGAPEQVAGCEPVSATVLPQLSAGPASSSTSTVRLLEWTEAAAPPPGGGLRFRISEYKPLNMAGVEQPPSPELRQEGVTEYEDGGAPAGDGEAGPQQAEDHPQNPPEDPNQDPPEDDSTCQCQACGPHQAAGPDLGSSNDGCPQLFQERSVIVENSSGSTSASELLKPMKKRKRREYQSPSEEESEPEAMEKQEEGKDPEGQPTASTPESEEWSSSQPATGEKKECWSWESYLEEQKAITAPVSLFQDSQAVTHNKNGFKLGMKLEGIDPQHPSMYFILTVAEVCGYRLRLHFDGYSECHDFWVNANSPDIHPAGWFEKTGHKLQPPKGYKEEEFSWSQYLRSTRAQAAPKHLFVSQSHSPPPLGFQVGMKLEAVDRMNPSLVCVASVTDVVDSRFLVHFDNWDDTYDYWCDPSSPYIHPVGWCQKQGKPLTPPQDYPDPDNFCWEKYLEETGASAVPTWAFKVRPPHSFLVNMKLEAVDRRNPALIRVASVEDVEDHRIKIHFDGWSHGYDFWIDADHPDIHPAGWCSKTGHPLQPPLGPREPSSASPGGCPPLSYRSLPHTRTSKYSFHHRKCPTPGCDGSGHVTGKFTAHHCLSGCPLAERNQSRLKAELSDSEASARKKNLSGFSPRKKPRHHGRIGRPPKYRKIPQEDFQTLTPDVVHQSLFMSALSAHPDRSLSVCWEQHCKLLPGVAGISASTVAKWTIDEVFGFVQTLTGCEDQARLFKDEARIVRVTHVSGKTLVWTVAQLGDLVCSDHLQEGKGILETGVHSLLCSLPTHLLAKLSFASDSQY
#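 Displacement of a biotinylated histone H3(1-15) peptide monomethylated at Lys9 (75 nM) from L3MBTL1 (50 nM) was measured by AlphaScreen after a 30 min room-temperature compound incubation; cefsulodin titration served as intraplate control.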
# G9a inh: inhibitors of human histone lysine methyltransferase G9a; Potency, µM (top dose mostly 102 µM), inactives show at the highest dose activity, negative = inhibition, hits mostly inhibitors; G9a H3K9 monomethylation, AlphaScreen, 2 h; AID 504332; 350,000 tested, 8.8% active; further: on the % scale 0 is the no-effect control and ±100 the full control effect; nearly all actives have a fitted effect of over 75% in size
#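 Enzyme 20 nM + cpd, 15 min RT; add b-H3K9 pep 500 nM / SAM 20 uM; 2 h RT; anti-H3K9me1 Ab 0.5 ug/mL + SA donor / anti-rabbit acceptor beads 20 ug/mL each, 10 min; AlphaScreen read.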
# Sfp PPTase inh: Sfp phosphopantetheinyl transferase inhibition | Q9F4F7 | Biochemical Sfp PPTase activity, qHTS | Potency, µM, for inactives: largest response in the series, negative = inhibition, usual class: inhibitors | 310,000 tested, 3.5% active | AID 1490;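 further: the enzyme is Sfp with the accession as filed and its product quenches rhodamine fluorescence; 0% = enzyme reaction without inhibitor and -100% = no enzyme wells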
#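 Fluorescence-quenching assay: 15 nM Sfp-PPTase preincubated 15 min at room temperature with compound, then 5 uM rhodamine-CoA and 12.5 uM BHQ-2-labelled YbbR peptide added. Fluorescence (ex 525/em 598 nm) read at start and after 30 min; difference gives rate.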
# JMJD2A Tudor: JMJD2A Tudor domain (human) inhibition; O75164; AlphaScreen JMJD2A-Tudor / H3K4me3 peptide binding; Potency, µM (titrated, usually from 114 µM), for the others: top-dose activity change, negative = inhibition, actives largely listed as inhibitors; 390,000 tested, 4.4% active; AID 504339; further: on the % scale 0 is the no-effect control and ±100 the full control effect; nearly all actives have a fitted effect of over 50% in size
# BAZ2B inh: blocks human BAZ2B | Q9UIF8 | AlphaScreen BAZ2B-H3K14Ac peptide displacement | Potency, µM (series often up to 114 µM), inactives show top-dose activity change, negative = inhibition, most hits filed as inhibitors | 360,000 tested, 4.4% active; further: on the % scale 0 is the no-effect control and ±100 the full control effect; nearly all actives have a fitted effect of over 60% in size
#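 In this displacement format the biotinylated H3(5-23) peptide acetylated at Lys14 serves as ligand at 50 nM, with BAZ2B at 50 nM in PBS pH 7.4 containing 0.01% Tween-20. Donor and acceptor beads are 10 ug/mL final.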
# HP1b chromo inh: HP1-beta chromodomain-methylated histone interaction inhibition. 390,000 tested, 0.56% active. AID 540317. Potency, µM (highest dose often 114 µM), for inactives: top-dose activity change, negative = inhibition, most hits filed as inhibitors. AlphaScreen HP1-beta / biotin-H3K9me3 peptide binding; further: nearly all actives have a fitted effect of over 70% in size
#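 Compound inhibition of the preformed complex between 50 nM HP1-beta and 50 nM biotinylated H3K9me3 peptide was read by AlphaScreen. Buffer was PBS pH 7.4 with 0.01% Tween-20. Incubations ran 30 min at room temperature, with 10 ug/mL donor/acceptor beads.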
# Starred values were filed as active, the others as inactive; ? = inconclusive; / = no result shown; ! = not confirmed by another sample; [ ] = another dose, or the depositor's remark. In the library only some 12% were active in any assay of this set; here they are far more common. The call rests on the fitted dose curve; in most records, active means well fitted curve in the direction sought with a large enough effect; inconclusive means small, poorly fitted or top-dose-only effect, or another doubt; inactive means no such curve, though single readings can be large; an effect the other way counts as inactive or inconclusive. Potency means the concentration at half of the fitted maximal effect.
SMILES,L3MBTL1 block,G9a inh,Sfp PPTase inh,JMJD2A Tudor,BAZ2B inh,HP1b chromo inh
Fc1ccc(CN2CCN(c3ccc(Cl)cc3)CC2)cc1,/,-32%,4%,-23%,-16%,15%
O=C1Nc2cc(Cl)c(Cl)cc2N2CCNC[C@H]12,/,/,-22%,/,/,/
C=CCN1CC[C@]23c4c5ccc(O)c4OC2C(O)C=CC3[C@H]1C5 (stereo partly drawn),-2%,/,/,-14%,/,44%
C/C(=N\Nc1ccccc1)c1c(O)n(-c2ccccc2)c(=O)[nH]c1=O,-8%,50µM*,-4%,4%,-17%,35%
CCC1(CC)C(=O)NC(=O)N(C)C1=O,/,12%[12.7 µM],14%,/,/,/
COc1cc(C(=O)OC2C[C@H]3CC[C@@H](C2)N3)ccc1O (stereo partly drawn),/,40µM*,7%,-17%,-19%,19%
O=C1NC(=O)C2(Cc3ccccc3N3CCOCC32)C(=O)N1c1ccccc1 (stereo not drawn),/,-4%,19%,-14%,0%,13%
CCC1CN2CCC1CC2C(O)c1ccnc2ccccc12 (stereo not drawn),/,/,4%,/,/,/
Cc1cc(C)cc(N2C(=O)NC(=O)/C(=C\c3cc(C)n(C)c3C)C2=O)c1,-8%,?,-8%,-19%,-6%,6%
N#CC(C#N)=Cc1ccc([N+](=O)[O-])c(O)c1,/,8.9µM*,35µM*,/,/,/
O=C1C(Cl)=C(Cl)C(=O)C(Cl)=C1Cl,/,?,-85%,/,/,/
CSc1ncc(/C=C2/C(=O)NC(=O)N(c3ccc(C(C)C)cc3)C2=O)cn1,4%,7.9µM*,79µM*,?,-12%,-15%
Oc1c(Br)c(Br)c(Br)c(Br)c1Br,-12%,5%[0.501 µM],/,?,56µM*,-23%
CC(=O)O[C@H]1CCC2C3CCC4=CC(=O)CCC4=C3C=C[C@@]21C (stereo partly drawn),/,45µM*,?,?,-7%,?
CCON=O,/,8%[12.7 µM],-2%,/,/,/
C[N+]12CCC(CC1)C(C(O)(c1ccccc1)c1cccs1)C2 (stereo not drawn),5%,14µM*,-3%,-31%,0%,15%
COc1ccc2c(c1)CC1(CN2C)C(=O)NC(=O)N(c2ccc(F)cc2)C1=O (stereo not drawn),-5%,20µM*,4%,-22%,4%,55%
CCCCCSc1cc(O)c(C(CNC)C(C)C)cc1OC (stereo not drawn),-8%,11µM*,-14%,?,?,9%
CCOP(=O)(OCC)C1(O)C(=O)Nc2ccc(Br)cc21 (stereo not drawn),2%,18µM*,25%,-11%,-5%,21%
COC(=O)NC/C=C\c1nc(CC/C=C\C(=O)O[C@H]2C[C@H]3CC(=O)O[C@@H](/C=C\CC(C)C)C[C@@H]4CC[C@H](C)[C@H](C[C@@H](OC)C[C@H](C2)O3)O4)co1,/,/,6%,/,/,/
O=C1C(Cc2cnc[nH]2)NC(=S)N1c1ccccc1 (stereo not drawn),/,50µM*,50µM*,?,-3%,22%
O=C(Oc1ccccc1)N1CCC2(CCCN(C(c3ccccc3)c3ccccc3)C2)CC1,/,-12%[12.7 µM],-8%,/,/,/
CC(=NCCN1CCCCC1)c1c(O)n(Cc2ccccc2)c(=O)[nH]c1=O,-3%,40µM*,-7%,-4%,5%,39%
CSc1ccc(C(=O)C2CCCN(Cc3cc4ccccc4[nH]3)C2)cc1 (stereo not drawn),-10%,16µM*,-12%,11µM*,20µM*,?
C[C@@H](NC(=O)[C@@H](N)Cc1ccc(O)cc1)C(=O)NCC(=O)N(C)[C@@H](Cc1ccccc1)C(=O)NCCO,/,/,2%,/,/,/
SMILES,L3MBTL1 block,G9a inh,Sfp PPTase inh,JMJD2A Tudor,BAZ2B inh,HP1b chromo inh
c1ccc(C2(N3CCCC3)CCCCC2)cc1,/,?,-9%,/,/,/
Cn1c(=O)oc2cc(S(=O)(=O)N3CCCC(C(=O)N4CCN(c5ccc(Cl)cc5)CC4)C3)ccc21 (stereo not drawn),/,2%[59 µM],/,-12%,-3%,42%
C=CCN1C(=O)NC(=O)/C(=C/C=C/c2ccccc2)C1=O,/,8.9µM*,28µM*,-21%,?,?
COc1cc(N2CCOCC2)ccc1/C=C1\C(=O)NC(=O)N(Cc2ccc3c(c2)OCO3)C1=O,/,40µM*,?,-31%,?,-10%
[O-]/[N+](=C/c1cccnc1)c1ccc(Br)cc1,/,?,13µM*,-28%,?,-3%
COC1C(O)C(C)O[C@H](OC2CC[C@@]3(C=O)C4CC[C@]5(C)C(C6=CC(=O)OC6)CC[C@@]5(O)C4CC[C@@H]3C2)C1O (stereo partly drawn),/,-7%[2.33 µM],0%,/,/,/
COc1ccc(CCNC(=O)c2ccc3c(c2)CCN3S(=O)(=O)c2ccc(C)cc2)cc1OC,/,5µM*,/,-27%,-17%,-14%
C[C@]12CCC(=O)C=C1CCC1C2CC[C@@]2(C)C1CC[C@]2(C)O (stereo partly drawn),4%,/,/,-17%,/,8%[57 µM]
COC(=O)[C@@H]1[C@@H]2C[C@H]3c4[nH]c5cc(OC)ccc5c4CCN3C[C@@H]2C[C@H](OC(=O)/C=C\c2cc(OC)c(OC)c(OC)c2)[C@H]1OC,/,?,-15%,/,/,/
Oc1ccc2c3c1O[C@H]1c4c(c5ccccc5n4Cc4ccccc4)C[C@]4(O)[C@H](C2)N(CC2CC2)CC[C@@]314,/,/,-10%,/,/,/
CCOC(=O)C1=C(C)c2ccccc2OC1(C(=O)OCC)c1ccccc1 (stereo not drawn),0%,21%,10%,9%,/,75%
CCOC(=O)c1ccc(NC(=O)C2C3C=CC(O3)C2C(=O)O)cc1 (stereo not drawn),4%,35µM*,1%,/,-3%,/
CCC(=Nc1ccc(Cc2ccncc2)cc1)c1c(O)n(C)c(=O)n(C)c1=O,-2%,79µM*,5%,-9%,-6%,20%
CC1C(=O)OC2C1CC[C@@]1(C)C=CC(=O)[C@@]3(C)O[C@@]213 (stereo partly drawn),/,?,6%,/,/,/
Cc1cc(/C=C2\C(=O)NC(=O)N(c3ccc(Cl)cc3)C2=O)c(C)n1-c1sc2c(c1C#N)CCCC2,-17%,?,32µM*,-34%,?,0%
